LmPK inhibitor: inhibitors of Leishmania mexicana pyruvate kinase; Q27686; purified LmPK, Kinase-Glo ATP luminescence, 1 h; Potency, µM (top dose mostly 57.5 µM), inactives show at the top dose activity change, negative = inhibition, usual class: inhibitors; 290,000 tested, 0.37% active; further: on the % scale 0 is the no-effect control and ±100 the full control effect
Target sequence (Q27686 whole entry, looked up): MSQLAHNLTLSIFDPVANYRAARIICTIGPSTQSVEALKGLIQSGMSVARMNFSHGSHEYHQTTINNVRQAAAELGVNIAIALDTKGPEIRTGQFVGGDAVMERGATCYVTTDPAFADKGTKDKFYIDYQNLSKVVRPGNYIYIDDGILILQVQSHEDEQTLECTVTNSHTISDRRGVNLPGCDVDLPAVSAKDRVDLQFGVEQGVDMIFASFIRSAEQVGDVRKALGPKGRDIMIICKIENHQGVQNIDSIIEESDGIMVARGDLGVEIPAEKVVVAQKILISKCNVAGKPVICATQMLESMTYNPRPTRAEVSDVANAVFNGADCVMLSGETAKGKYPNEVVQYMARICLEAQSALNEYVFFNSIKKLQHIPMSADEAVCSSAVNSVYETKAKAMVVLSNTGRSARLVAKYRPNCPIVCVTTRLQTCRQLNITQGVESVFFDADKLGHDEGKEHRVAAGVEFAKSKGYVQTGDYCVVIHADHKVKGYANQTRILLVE
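Screened at intermediate enzyme activity to detect both inhibitors and activators: LmPK at 0.1 nM, with a 0.5 nM enzyme column as activation reference. PEP 0.5 mM, ADP 0.1 mM; ATP detected by luminescence after 1 h.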
Tb PYK inh: blocks Trypanosoma brucei pyruvate kinase; Q57TT1; TbPYK enzyme, Kinase-Glo Plus ATP luminescence, 45 min; Potency, µM (series often up to 76.8 µM), for the others: top-dose activity, negative = inhibition, most hits filed as inhibitors; 410,000 tested, 0.12% active; further: on the % scale 0 is the no-effect control and ±100 the full control effect; nearly all actives have a fitted effect of over 50% in size
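TbPYK + substrate in 50 mM TEA pH 7.2, 100 mM KCl, 10 mM MgCl2, 0.05% BSA, 0.01% Tween-20; cpd pinned; ADP 130 uM final; 45 min RT; Kinase-Glo Plus 10 min; luminescence endpoint.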
Sm TGR block: inhibitors of Schistosoma mansoni thioredoxin glutathione reductase; Q962Y6; 360,000 tested, 3% active; purified TGR, DTNB reduction, TNB absorbance 405 nm; Potency, µM (highest dose often 114 µM), for the others: at the highest dose activity change, negative = inhibition, usual class: inhibitors; further: on the % scale 0 is the no-effect control and ±100 the full control effect; nearly all actives have a fitted effect of over 60% in size
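First, TGR (20 nM dispensed) and NADPH were mixed with compound. Second, a 15 min room-temperature incubation followed. Third, further NADPH and then DTNB were added to start the reaction. Finally, TNB absorbance was monitored kinetically.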
NS1 inh: influenza NS1 inhibition; 270,000 tested, 0.4% active; Potency, µM (series often up to 46.1 µM), without a hit: at the highest dose activity, positive = more growth; AID 2326; calls by dose curve; further: actives are rising curves; nearly all actives have a fitted effect of over 50% in size
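Read-out: OD600 growth recovery of NS1-expressing budding yeast. Cells grown overnight at 30C in -URA glucose medium, washed, resuspended and diluted 1:100 in 2% galactose assay medium, pH 6.0. Same strain lacking NS1 served as positive control.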
RE007 growth inh: less growth of the S. pombe RE007 Vpr strain; 360,000 tested, 0.21% active; S. pombe RE007 Vpr strain, BacTiter-Glo ATP luminescence, 24 h; Potency, µM (titrated, usually from 92.2 µM), for the others: top-dose activity change, negative = less growth, usual class: inhibitors; active means well fitted falling curve with a large enough effect; inconclusive means small, poorly fitted or top-dose-only effect; inactive means no such curve, though single readings can be large or run the other way; further: on the % scale 0 is the no-effect control and ±100 the full control effect; nearly all actives have a fitted effect of over 50% in size
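Fission yeast strain RE007, carrying one chromosomally integrated HIV-1 vpr copy, was seeded at OD 0.01 in PMG+AL medium with 23 nL pinned compound. After 24 h at 30 °C and 99% humidity, viability was read by BacTiter-Glo luminescence.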
SARS PLP yeast: SARS-CoV PLP inhibition in yeast | S. cerevisiae expressing SARS-CoV PLpro, growth rescue | AID 485353 | 330,000 tested, 0.19% active | Potency, µM (highest dose often 32.9 µM), for inactives: top-dose activity, positive = growth rescue, actives largely listed as activators; calls by dose curve; further: 0% is about no effect; nearly all actives have a fitted effect of over 55% in size
* = called active by the depositor; ? = inconclusive; / = no result shown; ! = repeats disagree; [ ] = another dose, or the depositor's remark. Most compounds without a hit are left out; they make up all but 3.3% or so of the library. Unless noted, the call rests on the fitted dose curve; in most records, active means well fitted curve in the direction sought with a large enough effect; inconclusive means small, poorly fitted or top-dose-only effect, or another doubt; inactive means no such curve, though single readings can be large; an effect the other way counts as inactive or inconclusive. Potency means the concentration at half of the fitted maximal effect.

SMILES | LmPK inhibitor | Tb PYK inh | Sm TGR block | NS1 inh | RE007 growth inh | SARS PLP yeast
Cc1ccc(C)c(-n2c(-c3cccnc3)n[nH]c2=S)c1 | -28% | ? | / | 6% | 9% | ?
CCCN(CC(=O)Nc1ccccc1C)C(=O)COC(=O)CSc1ccc([N+](=O)[O-])cc1 | / | -16% | -4% | / | -9% | -1%
CCCSc1cc(NCCOC(C)=O)c([N+](=O)[O-])c2nonc12 | 1% | -4% | -3% | -5% | -6% | 1%
CC1CCCCC1NC(=O)COC(=O)c1c2c(nc3ccccc13)/C(=C/c1ccco1)CC2 (stereo not drawn) | 1% | -9% | 14µM* | 24% | -8% | -4%
N#CC(C#N)=c1ccc2c(c1)NC1(CCCCC1)N=2 | 14µM* | ? | -23% | -89% | ? | -29%
COc1ccc(OC)c(/C=N/NC(=O)CCc2ccc(O)c(O)c2)c1 | 2% | -13% | 20µM* | 12% | 4% | -3%
O=C1NC(=O)C(=Cc2ccc(OCCOc3ccc([N+](=O)[O-])cc3)cc2)C(=O)N1 | -5% | ? | 16µM* | / | 5% | -4%
CC(=O)N1c2ccc(S(=O)(=O)NCC3CCC(C(=O)Nc4cccc(F)c4)CC3)cc2CC1C (stereo not drawn) | / | 6% | -2% | / | / | /
CCOc1cccc(N2C(=O)CC(NNC(=O)c3ccc(Br)o3)C2=O)c1 (stereo not drawn) | 0% | 1% | 25µM* | 4% | -5% | -1%
CN(C)/C=C1\SC(=S)N(c2ccc(F)cc2)C1=O | -3% | -2% | -6% | -3% | 8% | -2%
O=C(Nc1ccccc1)c1cn2ccccc2n1 | 16µM* | -22% | 7% | -8% | -18% | -4%
Cc1ccc(N=C2NC(=O)/C(=C/C=C/c3ccco3)S2)cc1 | -4% | 1% | 45µM* | 17% | 1% | -22%
COc1cccc(CNC(=O)CCn2c(=O)c3cccn3c3ccc(F)cc32)c1OC | / | 1% | -16% | / | / | /
Cc1nc2n(c(=O)c1CCN1CCC(c3noc4cc(F)ccc34)CC1)CCC[C@@H]2O | / | -5% | / | / | / | /
CCN(Cc1ccccc1)C(=O)CN1C(=O)COc2ccc(S(=O)(=O)N3CCOCC3)cc21 | / | 0% | 4% | / | / | /
Cc1oc2c(c(C)cc3oc(=O)c(CC(=O)NCCc4ccccc4)c(C)c32)c1C | / | 3% | -4% | / | / | /
COCCn1c(C)cc(O)c(C(c2ccc(F)cc2)N2CCN(c3ccccc3)CC2)c1=O (stereo not drawn) | / | -15% | 3.2µM* | / | / | /
FC(F)(F)c1nc2ccc(SSc3ccc4nc(C(F)(F)F)[nH]c4c3)cc2[nH]1 | / | / | / | -15% | / | /
NC(=S)N/N=C/c1ccc2cccc(OCc3ccccc3)c2n1 | 0% | -11% | 29% | 10% | 1% | 11%
CC(C)NC(=O)N1CCN(S(=O)(=O)c2ccc3c(ccn3C)c2)CC1 | / | 5% | 1% | / | / | /
O=C(Nc1nc2ccccc2n1CCN1CCOCC1)c1ccccc1 | 1% | -2% | -17% | -4% | -7% | -4%
S=c1[nH]nc(-c2ccco2)n1-c1ccccc1Cl | ? | ? | 16% | -4% | -16% | 1%
CCC(=O)N1CCCc2cc(S(=O)(=O)N3CCC(C(=O)NC4CCC(C)CC4)CC3)ccc21 (stereo not drawn) | / | -5% | -4% | / | / | /
CCOc1cc(CNC(=O)Cn2ncn3c(cc4cc(F)ccc43)c2=O)cc(OCC)c1OCC | / | 3% | 10% | / | / | /
CCOC(=O)CCc1c(C)nc(SCc2ccc(C(=O)O)cc2)c(C#N)c1C | 0% | -2% | 6% | 10% | -1% | -9%
SMILES | LmPK inhibitor | Tb PYK inh | Sm TGR block | NS1 inh | RE007 growth inh | SARS PLP yeast
C[C@H]1C[C@H]2[C@H]3CCC4=CC(=O)C=C[C@@]4(C)[C@]3(F)[C@H](O)C[C@]2(C)[C@@]1(O)C(=O)COP(=O)(O)O | / | / | / | -3% | / | /
COc1ccc(C(=O)Oc2ccc[nH]c2=O)cc1 | -12% | -2% | -8% | 2% | / | 2%
CCOC(=O)C1=C(CN(CC)Cc2ccccc2)NC(=O)NC1c1ccc(OC(C)C)cc1 (stereo not drawn) | / | -3% | 7% | / | / | /
O=C1C(Cl)=C(Nc2ccccc2)C(=O)c2ccccc21 | -3% | -3% | 1µM* | 1% | 6% | -18%
Oc1ccc2ccccc2c1CN1CCCC1 | 6% | 0% | 2.5µM* | 1% | -16% | -1%
CCNc1oc(COc2ccccc2F)nc1C#N | 0% | 2% | 56µM* | -11% | 15% | 3%
O=C(/C=C/c1ccc([N+](=O)[O-])s1)N1CCN(c2ccccc2)CC1 | -3% | -5% | -15% | -4% | -18% | 1%
N#Cc1c(NC(=O)CCC(=O)O)sc2c1CCCCC2 | 11% | 35µM* | -3%[57.1 µM] | -5% | 0% | 0%
COc1ccc(C)cc1NC(=O)CSc1ncc2c(n1)-c1ccc(Cl)cc1N(Cc1ccccc1)S2(=O)=O | / | -10% | -18% | / | / | /
CS(=O)(=O)c1ncc(Cl)c(C(=O)Nc2ccc(OC(F)F)cc2)n1 | 1% | 5% | 7.9µM* | -62% | -15% | -13%
O=C(NCCS(=O)(=O)N1CCN(c2cccc(Cl)c2)CC1)C(c1ccccc1)c1ccccc1 | / | 0% | 8% | / | / | /
COc1ccc(-c2nc(CS(=O)CC(=O)NCc3ccc(C)cc3)c(C)o2)cc1OC (stereo not drawn) | -4% | 2% | 40µM* | 8% | -10% | 0%
Cc1ccc(NC(=O)CC2Nc3cccc4cccc(c34)NC2=O)cc1 (stereo not drawn) | / | -1% | 40µM* | / | / | /
COc1ccc(CNS(=O)(=O)c2ccc(-c3ccc(=O)[nH]n3)o2)cc1 | -6% | -1% | 89µM* | -4% | 14% | -12%
CCCCCCSc1ccc([C@@H]2[C@H]3C(=O)N(C)C(=O)[C@H]3[C@]3(C(=O)OC)CCCCN23)cc1OC | / | -9% | ? | / | -6% | -2%
COC(=O)C1=C(O)/C(=C\c2ccc(CNC(=O)C(=O)Nc3ccc(C)cc3)o2)N=C1C | 3% | -1% | 18µM* | 10% | -13% | -2%
Cc1ccccc1NC(=S)Nc1ccc(Br)cc1 | -1% | 5% | -22% | -16% | -10% | -57%
Cc1[nH]c2ccccc2c1C(O)c1ccncc1 (stereo not drawn) | -2% | -3% | 25µM* | 3% | -3% | 3%
O=S(=O)(c1ccc(NC(=S)NCc2cccnc2)cc1)N1CCCCC1 | 5% | -5% | 32µM* | -2% | -11% | -1%
Cc1cc(C)nc(SCc2nnc(SCC(N)=O)n2Cc2ccco2)n1 | -2% | -19% | 0% | 27% | 0% | 0%
O=C1Nc2cc(C(=O)N3CCC4(CC3)OCCO4)ccc2NC1CSCc1cccc(F)c1 (stereo not drawn) | 22% | / | 50µM* | 26% | / | -3%
O=C1OC(c2ccccc2)=N/C1=C\C=C\c1ccco1 | 3% | -6% | ? | 2% | -1% | -1%

Screening data: PubChem, National Center for Advancing Translational Sciences (NCATS)
